Screening results (PubChem)
Rows were chosen to be rich in hits. Some 7% of all compounds tested hit in one or more screens of this group.
HP1b chromo inh – inhibitors of HP1-beta chromodomain binding to methylated histone tails; P83916; Potency, µM (series often up to 114 µM), for the others: top-dose activity change, negative = inhibition, most hits filed as inhibitors; 0.56% of 390,000 active; AlphaScreen HP1-beta / biotin-H3K9me3 peptide binding; further: potency means the concentration at half of the fitted maximal effect; nearly all actives have a fitted effect of over 70% in size
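Compound inhibition of the preformed complex between 50 nM HP1-beta and 50 nM biotinylated H3K9me3 peptide was read by AlphaScreen. Buffer was PBS pH 7.4 with 0.01% Tween-20. Incubations ran 30 min at room temperature, with 10 ug/mL donor/acceptor beads.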
PLK1 PBD block – blocks phosphopeptide binding to human PLK1 polo-box domain; Plk1 PBD binding of FITC phosphopeptide, fluorescence polarization; Potency, µM, inactives show max response, negative = inhibition, hits mostly inhibitors; 2.8% of 360,000 active; further: potency means the concentration at half of the fitted maximal effect; series mostly up to about 57 µM; on the % scale 0 is the no-effect control and ±100 the full control effect; nearly all actives have a fitted effect of over 65% in size
JMJD2A Tudor inh – JMJD2A Tudor domain (human) inhibition. O75164. AlphaScreen JMJD2A-Tudor / H3K4me3 peptide binding. Potency, µM (highest dose often 114 µM), without a hit: at the top dose activity change, negative = inhibition, usual class: inhibitors. 4.4% of 390,000 active. AID 504339; further: potency means the concentration at half of the fitted maximal effect; on the % scale 0 is the no-effect control and ±100 the full control effect; nearly all actives have a fitted effect of over 50% in size
BAZ2B inh – BAZ2B (human) inhibition. Q9UIF8. AlphaScreen BAZ2B-H3K14Ac peptide displacement. Potency, µM (highest dose often 114 µM), without a hit: at the highest dose activity change, negative = inhibition, hits mostly inhibitors. 4.4% of 360,000 active. AID 504333; further: potency means the concentration at half of the fitted maximal effect; on the % scale 0 is the no-effect control and ±100 the full control effect; nearly all actives have a fitted effect of over 60% in size
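Complex of BAZ2B and biotin-H3K14Ac (50 nM apiece) forms over 30 min at RT, then faces library compounds up to 110 uM for another 30 min; AlphaScreen beads added, 20 min dark incubation, luminescence read.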
PI5P4Ka inh – blocks human PI5P4K alpha kinase activity; P48426; PI5P4Kalpha enzyme, ADP-Glo luminescence, 60 min; stronger effect = lower value; max response, %; 1.2% of 330,000 active; AID 652105; active means max response of -50% or lower; inconclusive means between -30% and -50%; inactive means -30% or higher; further: value at the top dose of about 77 µM; on the % scale 0 is the no-effect control and ±100 the full control effect
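Compounds were pin-transferred onto PI5P4Kalpha and substrate in HEPES pH 7.4 buffer with EGTA, CHAPS and 5% DMSO. ATP (5 microM final) started the reaction, which ran 60 minutes at room temperature before ADP-Glo detection.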
KAT2A inh – GCN5L2 (KAT2A) acetyltransferase inhibition; GCN5L2 HAT assay, ThioGlo1 CoA-SH fluorescence; Potency, µM (highest dose often 58.9 µM), inactives show top-dose activity change, negative = inhibition, actives largely listed as inhibitors; AID 504327; 0.21% of 390,000 active; further: potency means the concentration at half of the fitted maximal effect; on the % scale 0 is the no-effect control and ±100 the full control effect
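Enzyme at 20nM final was mixed with library compounds for 15 min at room temperature. Peptide H3(1-25) at 75uM, acetyl-CoA at 70uM and ThioGlo1 at 50uM were then added. Plates were read immediately and after 20 min (Ex340nm/Em540nm).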
The depositor's hits bear a star; ? = inconclusive; . = not tested or not shown; [ ] = remark or other dose. Unless noted, the call rests on the fitted dose curve; in most records, active means well fitted curve in the direction sought with a large enough effect; inconclusive means small, poorly fitted or top-dose-only effect, or another doubt; inactive means no such curve, though single readings can be large; an effect the other way counts as inactive or inconclusive.

SMILES	HP1b chromo inh	PLK1 PBD block	JMJD2A Tudor inh	BAZ2B inh	PI5P4Ka inh	KAT2A inh
CC(=O)NC(=S)Nc1ccc(NC(=S)NC(=O)/C=C/c2ccco2)cc1	11%	0%	?	?	-17	-24%
COc1cc(/C=C2/C(=O)N(c3ccc(C(=O)O)cc3)N=C2C)cc(OC)c1O	?	40%	-22%	?	-15	-13%
COc1cc(NS(=O)(=O)c2ccc(NC(=S)NC(=O)c3ccco3)cc2)nc(OC)n1	10%	-7%	-12%	?	5	4%
CNC(=O)c1cc(Cl)c(OC)c(OC)c1	?	27µM*	-35%	-1%	-15	31%
COc1ccc(/C=C/c2ccc3c(Br)ccc(O)c3n2)cc1	36%	-14%	-20%	-38%	0	0%
COc1cc(NC(=O)c2ccccn2)cc(OC)c1OC	?	6.7µM*	?	-4%	?	-2%
CCCCc1nc2ccccc2c(NC(=O)CN(CC)CC)c1CCC	?	-6%	28µM*	56µM*	-4	-15%
NC(=S)NN=Cc1ccc(-c2ccc(S(=O)(=O)Nc3ncccn3)cc2)o1	?	30µM*	50µM*	.	-55*	?
CCCCCCC/C=N/Nc1nnc(Cc2ccccc2)c(=O)[nH]1	7%	-5%	?	?	2	16%
NS(=O)(=O)c1ccc(NC(=O)C(=O)NCCC(=O)O)cc1	13%	2%	-10%	1%	3	-3%
CCCNC(=O)c1cnc2sc(N3CCCCCC3)nn2c1=O	44%	.	-9%	-3%	.	-10%
O=P(c1ccccc1)(c1ccccc1)C(c1ccccn1)P(=O)(c1ccccc1)c1ccccc1	11%	-2%	-10%	-3%	1	0%
CSc1ncc(CN2CCc3c([nH]c4ccccc34)C2c2cccc(O)c2)cn1 (stereo unspecified)	-20%	3%	?	40µM*	-6	-25%
O=C(OCCN1CCCCC1)c1ccccc1Cl	17%	-3%	-12%	-20%	7	-5%
CCN(CC)CCOC(=O)CCc1cccc2ccccc12	-38%	-19%	28µM*	?	-2	0%
S=c1nc(C2COc3ccccc3O2)[nH][nH]1 (stereo unspecified)	8%	?	1.8µM*	?	-20	?
Clc1ccc(-c2noc(CN(Cc3ccccn3)CC3CCCO3)n2)cc1 (stereo unspecified)	49%	-4%	-25%	-5%	4	-3%
FC(F)(F)COCC(F)(F)F	.	.	.	.	.	0%
CCn1cc(C(=O)NCCCOC(C)C)c(=O)c2cc(S(=O)(=O)N3CCc4ccccc4C3)ccc21	54%	.	-27%	.	.	-4%
CCN1CCCc2cc(CN(CCN3CCOCC3)C(=S)Nc3ccc(OC)cc3)ccc21	24%	-6%	-20%	-29%	-1	-6%
CC(C)CN(C(=O)C1CCC1)c1c(N)n(Cc2ccccc2)c(=O)[nH]c1=O	29%	-19%	0%	.	2	0%
C/C(=N\NC(=S)NC1CCCCC1)c1ccccc1	9%	-3%	-14%	?	15	0%
CC(=O)O/N=C1\C(=O)N(Cc2ccc(C)cc2)c2ccccc21	1%	?	-32%	-29%	-14	-3%
